Test results taken from PubChem BioAssay (EPA / NIEHS).
Values joined by “and” are separate entries in the source; they are usually repeats but may differ in a detail not shown here. Equal values may be shown once. The source holds several records for some structures; these can differ, active in one and inactive in another. Active and inactive are the calls of the source. Rule for the calls: active = hit-call score of the fitted dose curve at least 0.9, where 1 is the maximum; inactive = score below 0.9.

Columns and labels:
Settings in all cases: mRNA level, 48 h; actives raise or lower the signal
[1] = read-out: Apolipoprotein A-V (APOA5) gene, APOA5 (gene 116519); test: LTEA_HepaRG_APOA5: Life Technologies and Expression Analysis (LTEA) Assay for Apolipoprotein A-V (APOA5) gene using HepaRG (AID 2283474)
Method in brief: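 Readout is APOA5 transcript level by qRT-PCR on Fluidigm dynamic arrays, normalized to three housekeeping genes. HepaRG cultures received chemicals for 48 h at up to 100 uM (half-log steps, 0.5% DMSO), with gain or loss scored relative to DMSO.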

[2] = read-out: Apoptosis regulator Bcl-2 (Homo sapiens) (UniProt P10415); test: LTEA_HepaRG_BCL2: Life Technologies and Expression Analysis (LTEA) Assay for Bcl-2 gene using HepaRG (AID 2283475)
Method in brief: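 Differentiated HepaRG cells in serum-free induction medium were exposed for 48 h to eight half-log concentrations up to 100 uM in 0.5% DMSO, in duplicate. BCL2 mRNA was quantified by TaqMan qRT-PCR normalised to ACTB, GAPDH and POLR2A, with bidirectional fitting versus DMSO.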

[3] = read-out: Bcl-2 (BID) gene, BID (gene 637); test: LTEA_HepaRG_BID: Life Technologies and Expression Analysis (LTEA) Assay for Bcl-2 (BID) gene using HepaRG (AID 2283476)
Method in brief: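 Differentiated HepaRG cells in serum-free induction medium were exposed in duplicate for 48 h to eight half-log concentrations up to 100 uM in 0.5% DMSO. BID mRNA was quantified by qRT-PCR, normalized to ACTB, GAPDH and POLR2A.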

Caspase-3 (Homo sapiens) = Caspase-3 (Homo sapiens) (UniProt P42574); test: LTEA_HepaRG_CASP3: Life Technologies and Expression Analysis (LTEA) Assay for cysteine-aspartic acid protease (CASP3) using HepaRG (AID 2283477)
Method in brief: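 Read-out is CASP3 mRNA level by TaqMan qRT-PCR in human HepaRG cells after 48 h chemical exposure. Eight half-log concentrations topping at 100 uM were tested in 0.5% DMSO; gain or loss was fitted relative to DMSO.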

[4] = read-out: Cytochrome P450 (CYP24A1), CYP24A1 (gene 1591); test: LTEA_HepaRG_CYP24A1: Life Technologies and Expression Analysis (LTEA) Assay for Cytochrome P450 (CYP24A1) using HepaRG (AID 2283478)
Method in brief: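 HepaRG, 48 h chemical exposure, 8-pt half-log CRC from 100 uM, 0.5% DMSO vehicle, duplicates. Endpoint: CYP24A1 mRNA by Fluidigm TaqMan qRT-PCR, normalized ACTB/GAPDH/POLR2A; gain/loss fit vs DMSO.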

[5] = read-out: Cytochrome P450 (CYP1A2), CYP1A2 (gene 1544); test: LTEA_HepaRG_CYP1A2: Life Technologies and Expression Analysis (LTEA) Assay for Cytochrome P450 (CYP1A2) using HepaRG (AID 2283479)
Method in brief: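 CYP1A2 transcript induction or loss, quantified by Fluidigm qRT-PCR against three housekeeping genes, was fitted bidirectionally against 0.5% DMSO controls. Human HepaRG cells received eight half-log concentrations from 100 uM over 48 h.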

[6] = read-out: cysteine-aspartic acid protease (CASP8), CASP8 (gene 841); test: LTEA_HepaRG_CASP8: Life Technologies and Expression Analysis (LTEA) Assay for cysteine-aspartic acid protease (CASP8) using HepaRG (AID 2283480)
Method in brief: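 Differentiated HepaRG cells in serum-free induction medium, 48 h exposure, eight-point half-log series from 100 uM in 0.5% DMSO, duplicates. CASP8 mRNA by qRT-PCR, normalized to ACTB, GAPDH, POLR2A; bidirectional fit versus DMSO.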

[7] = read-out: Cytochrome P450 (CYP2B6), CYP2B6 (gene 1555); test: LTEA_HepaRG_CYP2B6: Life Technologies and Expression Analysis (LTEA) Assay for Cytochrome P450 (CYP2B6) using HepaRG (AID 2283481)
Method in brief: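 HepaRG cells plated 48 h, switched to serum-free induction medium, then dosed 48 h (8 points, half-log from 100 uM, 0.5% DMSO). RNA isolated; CYP2B6 expression measured by qRT-PCR; gain or loss fitted relative to DMSO.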

[8] = read-out: Cytochrome P450 2C19 (Homo sapiens) (UniProt P33261); test: LTEA_HepaRG_CYP2C19: Life Technologies and Expression Analysis (LTEA) Assay for CYP2C19 using HepaRG (AID 2283482)
Method in brief: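 Transcript levels of CYP2C19 were quantified by qRT-PCR after HepaRG cells were treated for 48 hours with test chemicals up to 100 uM (eight half-log concentrations, 0.5% DMSO vehicle). Gain or loss of signal was fitted relative to DMSO.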

CYP2C8 (gene 1558) = test: LTEA_HepaRG_CYP2C8: Life Technologies and Expression Analysis (LTEA) Assay for CYP2C8 using HepaRG (AID 2283483)
Method in brief: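 Differentiated HepaRG cells in serum-free induction medium exposed 48 h in duplicate to 8 half-log concentrations from 100 uM in 0.5% DMSO. CYP2C8 mRNA by qRT-PCR normalized to ACTB, GAPDH, POLR2A; bidirectional fit versus DMSO.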

Apoptosis regulator Bcl-2 (Homo sapiens), sequence (P10415 whole entry, looked up): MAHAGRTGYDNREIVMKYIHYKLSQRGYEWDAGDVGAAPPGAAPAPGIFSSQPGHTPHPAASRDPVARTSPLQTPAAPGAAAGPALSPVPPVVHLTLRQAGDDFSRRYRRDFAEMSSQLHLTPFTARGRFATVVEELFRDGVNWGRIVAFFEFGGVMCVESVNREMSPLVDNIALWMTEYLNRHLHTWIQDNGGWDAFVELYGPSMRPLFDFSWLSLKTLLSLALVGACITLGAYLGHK
Cytochrome P450 2C19 (Homo sapiens), sequence (P33261 whole entry, looked up): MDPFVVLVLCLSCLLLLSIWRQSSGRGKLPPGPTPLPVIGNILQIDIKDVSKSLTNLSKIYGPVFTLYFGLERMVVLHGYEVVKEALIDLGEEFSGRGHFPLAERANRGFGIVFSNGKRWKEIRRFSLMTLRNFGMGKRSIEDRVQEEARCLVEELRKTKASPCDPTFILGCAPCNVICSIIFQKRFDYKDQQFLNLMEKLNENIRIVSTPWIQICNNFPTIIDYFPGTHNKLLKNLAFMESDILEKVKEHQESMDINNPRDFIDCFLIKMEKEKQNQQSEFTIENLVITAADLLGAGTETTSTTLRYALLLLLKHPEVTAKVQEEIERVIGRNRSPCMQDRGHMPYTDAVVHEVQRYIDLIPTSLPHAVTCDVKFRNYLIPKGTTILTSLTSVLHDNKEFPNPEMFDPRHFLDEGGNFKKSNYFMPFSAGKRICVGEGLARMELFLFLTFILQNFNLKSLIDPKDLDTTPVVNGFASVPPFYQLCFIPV
Caspase-3 (Homo sapiens), sequence (P42574 whole entry, looked up): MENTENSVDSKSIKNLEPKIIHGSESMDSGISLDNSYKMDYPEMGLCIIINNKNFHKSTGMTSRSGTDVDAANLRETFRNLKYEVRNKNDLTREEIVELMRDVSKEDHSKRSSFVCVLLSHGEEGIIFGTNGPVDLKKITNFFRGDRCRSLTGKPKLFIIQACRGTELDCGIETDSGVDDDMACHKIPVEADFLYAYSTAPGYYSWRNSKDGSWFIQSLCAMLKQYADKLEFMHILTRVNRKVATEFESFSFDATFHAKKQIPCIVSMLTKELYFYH

| Structure (SMILES) | AC50 [1] | AC50 [2] | AC50 [3] | outcome (Caspase-3 (Homo sapiens)) | outcome [4] | outcome [5] | outcome [6] | AC50 [7] | AC50 [8] | AC50 (CYP2C8 (gene 1558)) | outcome [1] | outcome [2] | outcome [3] | outcome [7] | outcome [8] | outcome (CYP2C8 (gene 1558)) | AC50 [5] |
| --- | --- | --- | --- | --- | --- | --- | --- | --- | --- | --- | --- | --- | --- | --- | --- | --- | --- |
| C[C@]12CC[C@@H]3c4ccc(O)cc4C[C@@H](CCCCCCCCCS(=O)CCCC(F)(F)C(F)(F)F)[C@H]3[C@@H]1CC[C@@H]2O (stereo partly specified) | 50 µM (active) | 0.0469 µM (active) | 0.0682 µM (active) | inactive | inactive | inactive | inactive | 29.9 µM (active) | 26 µM (active) | 32.6 µM (active) |  |  |  |  |  |  |  |
| C#CCOC(=O)[C@@H](C)Oc1ccc(Oc2ncc(Cl)cc2F)cc1 |  |  |  | inactive | inactive | inactive | inactive |  |  |  | inactive | inactive | inactive | inactive | inactive | inactive |  |
| CC(C)CCCCCCc1ccc(O)cc1 |  |  |  | inactive | inactive | inactive | inactive |  |  |  | inactive | inactive | inactive | inactive | inactive | inactive |  |
| CC(C)(c1ccc(O)cc1)c1ccc(O)cc1 |  |  |  | inactive | inactive |  | inactive | 50 µM (active) and 31.1 µM (active) and 64.4 µM (active) | 37.1 µM (active) |  | inactive | inactive | inactive |  | inactive | inactive | 50 µM (active) |
| CCC(C)OC(=O)N1CCCCC1CCO (stereo unspecified) |  |  |  | inactive | inactive | inactive | inactive | 35 µM (active) | 50 µM (active) |  | inactive | inactive | inactive |  |  | inactive |  |
| c1ccc(Nc2ccccc2)cc1 |  |  |  | inactive | inactive | inactive | inactive | 24.9 µM (active) |  |  | inactive | inactive | inactive |  | inactive | inactive |  |
